A selection: hits, their analogues and other compounds. The true share with any hit is near 12%.
HP1b binding inh: HTS for Inhibitors of HP1-beta Chromodomain Interactions with Methylated Histone Tails; AlphaScreen HP1-beta / biotin-H3K9me3 peptide binding; 0.56% of 390,000 active; Potency, µM (highest dose often 114 µM), inactives show at the top dose activity change, negative = inhibition, usual class: inhibitors; AID 540317, 2011; also: nearly all actives have a fitted effect of over 70% in size
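AlphaScreen: HP1-beta (50 nM) preformed 30 min with biotin-H3(1-18)K9me3 peptide (50 nM) in PBS pH 7.4, 0.01% Tween-20. Compound added for 30 min at RT, then streptavidin donor/nickel chelate acceptor beads (10 ug/mL) for 30 min.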
BAZ2B block: qHTS Assay for Inhibitors of BAZ2B. AID 504333, 2011. Bromodomain adjacent to zinc finger domain protein 2B (Homo sapiens), Q9UIF8. Potency, µM (series often up to 114 µM), inactives show top-dose activity change, negative = inhibition, usual class: inhibitors. AlphaScreen BAZ2B-H3K14Ac peptide displacement. 4.4% of 360,000 active; also: % is scaled to controls: 0 for no effect and ±100 for the full control effect; nearly all actives have a fitted effect of over 60% in size
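AlphaScreen displacement: compounds (up to 110uM) incubated 30 min at room temperature with a preformed 50 nM BAZ2B/50 nM biotinylated H3K14Ac peptide complex in PBS pH 7.4 with Tween-20. Donor and acceptor beads at 10 ug/mL final added, 20 min light-protected before reading.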
Sfp PPTase inh: qHTS Assay for Inhibitors of Bacillus subtilis Sfp phosphopantetheinyl transferase (PPTase). Biochemical Sfp PPTase activity, qHTS. Potency, µM, inactives show largest response in the series, negative = inhibition, usual class: inhibitors. 3.5% of 310,000 active. AID 1490, 2009;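 also: the enzyme is Sfp with the accession as filed and its product quenches rhodamine fluorescence; 0% = enzyme reaction without inhibitor and -100% = no enzyme wells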
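Sfp 15 nM + cpd, 15 min RT; start w/ rhodamine-CoA 5 uM, BHQ-2-YbbR 12.5 uM (final); 50 mM Hepes pH 7.6, 10 mM MgCl2, 0.01% NP-40, 0.01% BSA; read 525/598 nm at 0 and 30 min.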
JMJD2A Tudor inh: qHTS Assay for Inhibitors of JMJD2A-Tudor Domain; AID 504339, 2011; AlphaScreen JMJD2A-Tudor / H3K4me3 peptide binding; 4.4% of 390,000 active; Potency, µM (titrated, usually from 114 µM), for the others: top-dose activity change, negative = inhibition, usual class: inhibitors; also: % is scaled to controls: 0 for no effect and ±100 for the full control effect; nearly all actives have a fitted effect of over 50% in size
L3MBTL1 block: qHTS Assay for the Inhibitors of L3MBTL1. Potency, µM (highest dose often 57.1 µM), for inactives: at the top dose activity, negative = inhibition, usual class: inhibitors. Lethal(3)malignant brain tumor-like protein 1 (Homo sapiens), Q9Y468. 0.66% of 230,000 active. AID 485360, 2010. AlphaScreen L3MBTL1–H3K9me1 peptide binding; also: % is scaled to controls: 0 for no effect and ±100 for the full control effect; nearly all actives have a fitted effect of over 60% in size
Target sequence (Q9Y468 whole entry, looked up): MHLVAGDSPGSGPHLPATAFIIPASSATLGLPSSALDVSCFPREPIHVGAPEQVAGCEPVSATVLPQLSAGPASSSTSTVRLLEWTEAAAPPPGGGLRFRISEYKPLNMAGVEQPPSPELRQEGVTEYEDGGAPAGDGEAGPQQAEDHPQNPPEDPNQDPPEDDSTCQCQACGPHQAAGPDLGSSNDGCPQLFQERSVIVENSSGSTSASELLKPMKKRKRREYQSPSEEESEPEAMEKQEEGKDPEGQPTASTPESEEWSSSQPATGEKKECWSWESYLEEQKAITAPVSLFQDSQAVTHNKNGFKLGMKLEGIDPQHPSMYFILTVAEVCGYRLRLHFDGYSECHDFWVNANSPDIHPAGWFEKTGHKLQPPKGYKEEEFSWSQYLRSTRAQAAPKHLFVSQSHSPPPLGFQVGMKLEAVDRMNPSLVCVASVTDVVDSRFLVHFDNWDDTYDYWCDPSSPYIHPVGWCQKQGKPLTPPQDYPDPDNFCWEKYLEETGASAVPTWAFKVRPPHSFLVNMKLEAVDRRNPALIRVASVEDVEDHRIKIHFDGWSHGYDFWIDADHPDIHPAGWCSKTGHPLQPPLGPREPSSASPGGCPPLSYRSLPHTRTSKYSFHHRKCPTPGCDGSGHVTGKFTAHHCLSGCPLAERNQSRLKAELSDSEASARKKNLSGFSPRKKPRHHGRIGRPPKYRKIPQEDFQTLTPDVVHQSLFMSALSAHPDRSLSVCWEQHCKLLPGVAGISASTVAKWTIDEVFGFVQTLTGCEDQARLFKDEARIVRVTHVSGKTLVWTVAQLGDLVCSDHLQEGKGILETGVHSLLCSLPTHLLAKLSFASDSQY
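AlphaScreen proximity signal between nickel-chelate acceptor and streptavidin donor beads (final 10 ug/mL) reports binding of 50 nM L3MBTL1 to 75 nM biotin-H3 K9me1 peptide; complex incubated with compounds 30 min at room temperature; cefsulodin titration as control.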
G9a inh: qHTS Assay for Inhibitors of Histone Lysine Methyltransferase G9a. AID 504332, 2011. G9a H3K9 monomethylation, AlphaScreen, 2 h. Potency, µM (top dose mostly 102 µM), for the others: top-dose activity, negative = inhibition, hits mostly inhibitors. Histone-lysine N-methyltransferase EHMT2 (Homo sapiens), Q96KQ7. 8.8% of 350,000 active; also: % is scaled to controls: 0 for no effect and ±100 for the full control effect; nearly all actives have a fitted effect of over 75% in size
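G9a (20 nM) preincubated 15 min RT with compounds, then 500 nM biotinylated H3K9 peptide and 20 uM SAM added; 2 h RT reaction. Monomethyl-H3K9 product detected by AlphaScreen with anti-H3K9me1 antibody, streptavidin donor and anti-rabbit IgG acceptor beads.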
The depositor's hits bear a star; [ ] = remark or other dose. Calls follow the shape of the dose curve; as a rule, active = well fitted curve in the direction sought with a large enough effect; inconclusive = small, poorly fitted or top-dose-only effect, or another doubt; inactive = no such curve, though single readings can be large; an effect the other way counts as inactive or inconclusive. Potency is read from the fitted curve at half-maximal effect.

Results for COc1ccc(S(=O)(=O)NCc2ccccn2)cc1NC(=O)c1ccc(Cl)cc1 ?
HP1b binding inh: -24%; BAZ2B block: -7%; JMJD2A Tudor inh: 3.5µM*; L3MBTL1 block: -3%; G9a inh: -3%

Results for Cc1cc(C)c(CN2C(=O)c3ccccc3S(=O)(=O)c3ccc(C(=O)OCC4CCCO4)cc32)c(C)c1 (configuration not stated) ?
HP1b binding inh: 11%; BAZ2B block: -10%; JMJD2A Tudor inh: -22%; G9a inh: -8%[59 µM]

How did COc1ccc2c(c1)c1c(c(=O)n(-c3ccc(OC)c(OC)c3)c(=O)n1Cc1ccccc1C)n2C do in these assays?
HP1b binding inh: 39%; BAZ2B block: -2%; JMJD2A Tudor inh: 3%; G9a inh: 8%[59 µM]

How did COc1ccccc1NC(=S)NC(=O)C(C)(C)C do in these assays?
HP1b binding inh: 15%; BAZ2B block: -2%; Sfp PPTase inh: -3%; JMJD2A Tudor inh: -23%; L3MBTL1 block: 29%; G9a inh: 40µM*

What do the screens show for `Cc1ccc(Cn2c(C(C)Nc3nc(-c4ccc(C)cc4)cs3)nc3cc(Cl)c(Cl)cc32)cc1` (configuration not stated)?
HP1b binding inh: 45µM*; BAZ2B block: 40µM*; Sfp PPTase inh: -14%; JMJD2A Tudor inh: inconclusive; L3MBTL1 block: -5%; G9a inh: 28µM*

What do the screens show for `N#CC1=C2C=CC=CN2CC1=O`?
HP1b binding inh: -23%; BAZ2B block: 50µM*; Sfp PPTase inh: inconclusive; JMJD2A Tudor inh: 8.9µM*; L3MBTL1 block: -4%; G9a inh: 4µM*

How did Cc1ccc(S(=O)(=O)c2cnc(SCC(=O)Nc3cc(C)cc(C)c3)nc2N)cc1 do in these assays?
HP1b binding inh: 16%; BAZ2B block: -3%; JMJD2A Tudor inh: -9%; G9a inh: -5%[59 µM]

Results for C#CCOCCOCCOCCNc1nc(N2CCN(C(=O)[C@H](CCCCN)n3cc(C(N)CC(C)C)nn3)CC2)nc(N2CCN(C(=O)[C@H](CCC(=O)O)n3cc(C(N)[C@H](C)CC)nn3)CC2)n1 (some centres not stated) ?
HP1b binding inh: 49%; BAZ2B block: 50µM*; Sfp PPTase inh: 5%; JMJD2A Tudor inh: 50µM*; L3MBTL1 block: inconclusive; G9a inh: -136%[59 µM]

What do the screens show for `O=c1[nH][nH]cc1C=Nc1ccccc1Cl`?
HP1b binding inh: 18%; BAZ2B block: -33%; Sfp PPTase inh: 12%; JMJD2A Tudor inh: -14%; L3MBTL1 block: 23%; G9a inh: -8%

Results for COc1ccc(CCNCC(O)COc2cccc(C(C)=O)c2)cc1OC (configuration not stated) ?
HP1b binding inh: inconclusive; BAZ2B block: 71µM*; Sfp PPTase inh: -31%; JMJD2A Tudor inh: 25µM*; G9a inh: 4%

How did CCOC(=O)c1c(NC(=O)CSc2nc3ccc(C)cc3[nH]2)sc2c1CC(C)(C)NC2(C)C do in these assays?
HP1b binding inh: -14%; BAZ2B block: -39%; JMJD2A Tudor inh: inconclusive; L3MBTL1 block: -8%; G9a inh: 45µM*

How did O=C(Cc1sc(Nc2ccccc2)nc1-c1ccccc1)NCc1ccccn1 do in these assays?
HP1b binding inh: -17%; BAZ2B block: -38%; Sfp PPTase inh: 14µM*; JMJD2A Tudor inh: inconclusive; L3MBTL1 block: -18%; G9a inh: 35µM*

How did CCOC(=O)N1CCC(NC(=O)c2sc3nc4n(c(=O)c3c2C)CCCC4)CC1 do in these assays?
HP1b binding inh: 34%; BAZ2B block: -5%; Sfp PPTase inh: 19%; JMJD2A Tudor inh: -9%; G9a inh: 24%[12.7 µM]

What do the screens show for `Cc1ccc2ncc(C(=O)Nc3ccc(F)cc3F)c(=O)n2c1`?
HP1b binding inh: 25%; BAZ2B block: 0%; JMJD2A Tudor inh: -10%; G9a inh: 0%[59 µM]

Results for COc1ccc(C(=O)NCC(c2ccc(N(C)C)cc2)N2CCCC2)c(OC)c1 (configuration not stated) ?
HP1b binding inh: -24%; BAZ2B block: inconclusive; JMJD2A Tudor inh: inconclusive; G9a inh: inconclusive

What do the screens show for `O=C(CSc1ccc(-c2ccc(F)cc2)nn1)NCc1ccco1`?
HP1b binding inh: 49%; BAZ2B block: -4%; Sfp PPTase inh: 13%; JMJD2A Tudor inh: -8%[57.1 µM]; L3MBTL1 block: 2%; G9a inh: -7%[59 µM]

Source: PubChem BioAssay (National Center for Advancing Translational Sciences (NCATS))
